EWS-Fli inh: EWS/Fli transcriptional activity inhibition. A673 NR0B1-luciferase reporter, viability-normalised. 0.67% of 350,000 active. inhibition, % at 12.6 µM;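 active = mean inhibition of at least 50% after viability correction, with every replicate also passing that limit; inconclusive = mean reaches 50% but only one of two replicates passes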;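 note: firefly luciferase signal divided by Alamar Blue viability fluorescence both relative to DMSO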
miR122 inh: miR-122 inhibition in Huh7 cells | Huh7 miR-122 Renilla luciferase sensor, 48 h; neutral wells = 0, positive control = 100 | activation (reporter increase), % at 12.5 µM | 0.3% of 340,000 active;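 active = mean replicate activation score at least 90 and every replicate individually at or above 90; inconclusive = only one of the two criteria met; inactive = neither criterion met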;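 note: higher luciferase means less miR-122 activity so hits act as miR-122 inhibitors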
HIV Env fusion: HIV envelope-mediated fusion inhibition; HeLa-JRFL Env/CEM21 cell fusion, luciferase; 1.1% of 360,000 active; inhibition, % at 12.3 µM;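 active = mean replicate inhibition score of at least 50 and every replicate individually at or above 50; inconclusive = only one of the two criteria met; inactive = mean below 50 and not all replicates reaching 50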;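 note: 0% = plate neutral controls and 100% = maraviroc near 300 nM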
PAX8 inh HTS: lowers PAX8-driven luciferase in RMG-I cells | RMG-I TPO-luciferase reporter, SteadyGlo, 24 h | inhibition, % at 12.6 µM | 1.2% of 360,000 active;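 active = mean replicate inhibition at least 60% with every replicate also reaching 60%; inconclusive = only one of the two criteria is met; inactive = mean below 60% and not all replicates reaching 60%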;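 note: luciferase light reporting Pax8 driven TPO promoter activity; plate controls were median of neutral control wells for no effect and mitoxantrone controls for full effect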
C2C12 statin: protects C2C12 myotubes from simvastatin toxicity; rescue of ATP level, % at 7.49 µM; AID 602340; ATP luminescence, 48 h; scaled: DMSO 0, geranylgeraniol control 100; 0.78% of 330,000 active;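 active = mean ATP rescue above about 67%, or every replicate alone reaching that limit, limit read from the data, passing the limit was not always enough; inconclusive = no clear call, values can overlap the other calls; inactive = mean under the limit and some replicate under it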;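 note: myotubes were challenged with 10 µM simvastatin during compound exposure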
INS-1E GSIS act: primary screen for activators of insulin secretion dependent on glucose, INS-1E cells, GLuc reporter luminescence; INS-1E GLuc reporter insulin secretion, 2-3 h; activation, % at 16.6 µM; 0.61% of 370,000 active;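 active = lowest replicate activation of at least 40%, so every replicate reaches that level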;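 note: 0% = median of neutral control wells and 100% = median of IBMX positive control wells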
The depositor's hits bear a star; i = inactive; ? = inconclusive; . = not tested or not shown; ! = a repeat was not active; [ ] = remark or other dose. Rows were chosen to be rich in hits. Some 3.1% of all compounds tested hit in one or more screens of this group.

SMILES	EWS-Fli inh	miR122 inh	HIV Env fusion	PAX8 inh HTS	C2C12 statin	INS-1E GSIS act
O=C(Nc1nc(-c2cc3ccccc3o2)cs1)c1ccc(S(=O)(=O)N2CCCC2)cc1	6.2	-51.7	56.7*	22.6	18.2	-1.7
O=C(Nc1nc(COc2ccccc2)cs1)C12CC3CC(CC(C3)C1)C2	.	-7.7	67.6*	.	-14.4	-18.9
CCn1c(SCC(=O)N/N=C/c2ccc(OC)c(OC)c2)nc2ccccc21	.	6.3	21.1	.	-8.8	84.4*
C[C@@H]1CN([C@H](C)CO)C(=O)c2cc(C3=CCCC3)cnc2O[C@H]1CN(C)Cc1cccc(F)c1	15.6	1.4[16.7 µM]	-25.0[16.7 µM]	-6.2	-26.4	-16.1
COC(=O)[C@]1(Cc2ccccc2)N=C(c2ccc(OCCCO)cc2)O[C@@H]1c1ccccc1CN=[N+]=[N-]	8.3	.	54.8[16.7 µM]	10.5	.	.
C[C@H]1CN([C@@H](C)CO)S(=O)(=O)c2ccc(-c3cccc(F)c3)cc2O[C@H]1CN(C)S(=O)(=O)c1ccccc1	6.3	-4.7[16.7 µM]	90.5*[16.7 µM]	.	-22.4	-28.7
COc1ccc(S(=O)(=O)N(C)C[C@H]2Oc3ccc(NS(=O)(=O)c4cccs4)cc3CC(=O)N([C@@H](C)CO)C[C@@H]2C)cc1	-1.4	2.8[16.7 µM]	-7.9[16.7 µM]	.	-12.5	-5.5
C[C@H](CO)N1C[C@H](C)[C@H](CN(C)Cc2ccc(Oc3ccccc3)cc2)Oc2c(NS(C)(=O)=O)cccc2C1=O	-1.8	8.5[16.7 µM]	.	2.7	3.9	-9.7
C[C@H](CO)N1C[C@H](C)[C@@H](CN(C)C(=O)NC2CCCCC2)Oc2ccc(NC(=O)Nc3cccc4ccccc34)cc2C1=O	12.5	-2.8[16.7 µM]	1.0[16.7 µM]	12.0	-9.4	-10.7
COc1ccc2oc(-c3ccco3)cc(=O)c2c1	-31.2	-1.3	-153.8	-142.1	.	26.0
C[C@H](CO)N1C[C@H](C)[C@@H](CN(C)Cc2ccccc2)Oc2ccc(NC(=O)Cc3cn(C)c4ccccc34)cc2C1=O	6.3	-0.9[16.7 µM]	9.5[16.7 µM]	12.5	39.4	1.5
O=C(c1ccncc1)N1CC(=O)N2[C@H](CO)[C@H](c3ccc(-c4ccccc4F)cc3)[C@H]2C1	-5.9	.	.	2.2	.	3.0
COc1cc(SC)ccc1C(=O)Nc1ccccc1C#N	.	4.1	i	-53.0	98.7*	28.1
Cc1noc(C)c1S(=O)(=O)Nc1ccc2c(c1)C(=O)N([C@H](C)CO)C[C@@H](C)[C@H](CN(C)S(=O)(=O)c1cn(C)cn1)OCCCC[C@@H](C)O2	-8.5	-3.0[16.7 µM]	23.0[16.7 µM]	-1.5	.	-2.4
C[C@@H]1CN([C@@H](C)CO)C(=O)c2cc(NC(=O)C3CC3)ccc2O[C@@H]1CN(C)Cc1ccc(Cl)c(Cl)c1	56.5*!	4.1[16.7 µM]	-183.2	18.4	7.3	-24.1
CC[C@@H](C)[C@@H]1CN([C@@H](CN2CCC[C@H]2CN2C(N)=NC[C@H]2C(C)C)C(C)C)C(=N)N1CCCC1CCCC1	-6.0	-4.0	17.3	84.4*	16.9	16.1
CCOC(=O)[C@@H]1[C@H]2COc3ccc(Br)cc3[C@@H]2N2C(=O)N(c3ccc(C(F)(F)F)cc3)C(=O)[C@@]12C	8.5	.	66.2*	11.9	6.3	-16.7
C[C@@H]1CCCCO[C@H](CN(C)C(=O)c2ccccc2)[C@H](C)CN([C@H](C)CO)C(=O)c2cc(NS(=O)(=O)c3cn(C)cn3)ccc2O1	-4.1	2.6[16.7 µM]	-7.1[16.7 µM]	10.8	.	23.1
COc1ccccc1CNC(=O)Nc1cccs1	.	4.5	.	.	.	7.1
Cc1ccc(C(=O)Nc2ccc3ncccc3c2)cc1	65.6*	.	-19.8	21.7	-9.7	11.3
COCCCN1C(=O)c2ccc(C(=O)O)cc2C1=O	.	5.2	-142.4	.	100.0*	.
O=C1c2ccccc2C(=O)N1CC1=CCS(=O)(=O)C1	.	-6.2	.	.	112.5*	.
CC(=O)c1ccccc1-c1csc2ncnc(Sc3nnnn3C)c12	7.9	-1.0	8.0	85.5*	17.9	-1.2
COc1ccc(S(=O)(=O)N(C)C[C@@H]2Oc3c(NC(=O)c4ccncc4)cccc3C(=O)N([C@H](C)CO)C[C@@H]2C)cc1	4.0	6.3[16.7 µM]	.	.	-57.8	3.0
O=S(=O)(NCC1CCCO1)c1ccc(Oc2ccccc2)cc1 (stereo not drawn)	.	?	57.1*	.	-11.4	-3.4
SMILES	EWS-Fli inh	miR122 inh	HIV Env fusion	PAX8 inh HTS	C2C12 statin	INS-1E GSIS act
C[C@@H]1CCCCO[C@@H](CN(C)Cc2ccc(C(F)(F)F)cc2)[C@@H](C)CN([C@@H](C)CO)C(=O)c2cc(NC(=O)NC3CCCCC3)ccc2O1	-0.4	-0.1[16.7 µM]	8.8[16.7 µM]	48.8	.	-13.8
O=C(CC1CC1)N1CC2(C1)[C@H](c1ccccc1)[C@@H](CO)N2Cc1ccccc1	2.8	.	.	.	.	0.6
CCCCCCCCN1C(=O)[C@H](CC(=O)N2CCOCC2)C[C@@]2(C(=O)OC)CCCCC=C12	-10.9	.	-19.6	-12.6	.	.
COc1cccc(S(=O)(=O)N(C)C[C@@H]2Oc3cc(C#CCC(C)C)ccc3S(=O)(=O)N([C@H](C)CO)C[C@H]2C)c1	39.2	-8.2[16.7 µM]	71.0*[16.7 µM]	.	-87.8	11.7
C[C@H]1CN([C@@H](C)CO)S(=O)(=O)c2ccc(C#Cc3ccccc3)cc2O[C@H]1CN(C)S(C)(=O)=O	5.8	2.4[16.7 µM]	2.2[16.7 µM]	18.8	43.2	-15.1
CC(C)(C)OC(=O)N(CCc1ccccc1)Cc1ccc(OCc2cccc(NC(=O)C3CC3)c2)cc1	-6.9	.	52.6	6.0	-10.7	3.0
CCCCCCCn1c2c(c(=N)c3c1CCC3)CCCC2	62.7*	.	71.8*	93.5*	.	.
Clc1ccc(-c2cn(-c3ccccc3)c3[n+]2CCS3)cc1	8.5	1.4	6.0	9.9	-148.9	-37.1
COc1cccc(-c2ccc3c(c2)[C@@H]2[C@@H](CCN2C(=O)c2ccccc2F)[C@H](CO)N3C)c1	-33.3	-3.1[16.7 µM]	.	71.6*	32.2	-25.0
O=c1[nH]nc(Sc2ncnc3sccc23)n1CCc1ccccc1	.	22.5	64.3*	83.0*	.	.
CCN(CC)C(=O)C(=O)N/N=C/c1ccc(Br)cc1	.	-2.9	.	.	88.9*	.
Cc1sc2ncn(CC(=O)N(CC(=O)NC3CCCC3)Cc3cccs3)c(=O)c2c1C	11.3	123.3*	.	.	4.2	3.4
CC(C)NC(=O)Nc1ccc2c(c1)C(=O)N([C@@H](C)CO)C[C@@H](C)[C@H](CN(C)C(=O)Cc1ccccc1)OCCCC[C@@H](C)O2	.	-12.6[16.7 µM]	-40.0[16.7 µM]	-3.0	.	-20.3
O=C(Nc1ccccc1)Nc1nc(-c2ccc(Cl)cc2)cs1	-3.8	-1.0	.	28.9	.	.
CC(=O)Nc1nc(COc2ccccc2)cs1	.	0.0	-90.6	.	-5.1	.
COC(=O)[C@@]1(Sc2ccc(C)cc2)CC(=O)N(c2ccccc2)[C@@H]1c1ccccc1	-1.0	.	-32.7	64.6*	.	-8.2
COc1ccc(Cl)cc1NC(=O)c1cc(-c2ccccc2O)n[nH]1	.	.	-1.7	.	.	5.1
C[C@@H]1CN([C@@H](C)CO)C(=O)Cc2cc(NS(C)(=O)=O)ccc2O[C@@H]1CN(C)Cc1ccc(-c2ccccc2)cc1	.	-2.3[16.7 µM]	1.8[16.7 µM]	5.0	43.7	-9.1
C[C@@H]1CCCCO[C@@H](CN(C)Cc2ccccc2)[C@H](C)CN([C@H](C)CO)C(=O)c2cc(NC(=O)Cc3ccccc3)ccc2O1	6.3	8.7[16.7 µM]	-15.6[16.7 µM]	3.1	.	-22.9
C[C@@H]1CN([C@H](C)CO)C(=O)c2cc(NC(=O)Nc3ccc(F)cc3)ccc2O[C@@H]1CN(C)Cc1ccc(-c2ccccc2)cc1	63.6*	-3.1[16.7 µM]	-4.7[16.7 µM]	.	.	3.4
CCOc1ccc2nc(N/C(N)=N/C(=S)Nc3ccc(C)c(C)c3)nc(C)c2c1	-1.9	.	.	131.7*	.	-5.8

From PubChem BioAssay
